Screening results: PubChem, Broad Institute
Not all results are given here.
aSyn UTR act – Activators via SNCA 5'UTR binding, MLPCN; alpha-synuclein 5'UTR reporter, activators screen; activity score, % (tested at 7.5 µM), hits read low; actives 7.1% (n = 300,000); AID 1814; in the data active means activity score below about -60%
Numbers stand for hits; . = inactive.

SMILES	aSyn UTR act
COc1ccc2[nH]c(C(=O)Nc3ccc4c(c3)OCO4)cc2c1	-134
Cn1ccnc1SCC(=O)c1c[nH]c2ccccc12	-160.0
COc1c(C(=O)Nc2nccs2)ccc2ccccc12	-172
COc1ccc(-n2ncc3c(NCc4ccccn4)ncnc32)cc1	-128.1
COc1ccccc1OCC(=O)Nc1ccc2c(c1)OCO2	-96.4
O=C(OCn1ncc(Cl)c(Cl)c1=O)c1ccc(C(F)(F)F)cc1	-117.3
COc1cnc(-c2ccccn2)nc1Oc1ccc(F)cc1F	-118
Oc1ccc(-c2csc(-c3c[nH]c4ccccc34)n2)c(O)c1	-323
S=c1[nH]cnc2sc(-c3ccccc3)cc12	-71.3
Cc1ccc(NC(=O)C2C3/C=C\CCCCC32)cc1C (stereo not drawn)	-115.4
COc1ccc(-n2ncc3c(NCc4ccco4)ncnc32)cc1	-162.2
COc1ccc(O)c(-c2cc(-c3ccc(F)cc3)n[nH]2)c1	-121.1
COc1ccc2cc(CCNC(=O)c3ccco3)c(=O)[nH]c2c1	-116.5
O=C(Nc1ccc2c(c1)CCC2)Nc1ccccc1Cl	-110
Cc1ccc(NC(=O)C(=O)NC2CCCCC2)cc1	-149
Clc1c(CSc2nc3ccccc3o2)nc2sccn12	-117.4
CC(=O)c1ccc2c3c(cccc13)C(=O)N(CCc1ccccc1)C2=O	-138
Cc1ccc(OC/C(=N\O)C(C)(C)C)c([N+](=O)[O-])c1	-77.1
CCOc1cnc(-c2ccc(OC)cc2)o1	-106.0
Clc1ccc(/C=N/Nc2nc(Cl)nc3ccccc23)cc1	-172.2
CC(=O)C(Sc1nn(C)c(=S)s1)C(=O)Nc1ccccc1 (stereo not drawn)	-99.2
CCc1ccc(N(C(=O)c2csnn2)C(C(=O)NC(C)(C)C)c2ccccn2)cc1 (stereo not drawn)	-101.9
COc1ccc(C2CC(c3ccc(OC)c(OC)c3)=NN2S(C)(=O)=O)cc1 (stereo not drawn)	-169
COc1ccc(Oc2c(C)oc3cc(OC(=O)N4CCOCC4)ccc3c2=O)cc1	.
CC(=O)Nc1nc2c(C)cc(NC(=O)C3CCCCC3)cc2s1	-96
SMILES	aSyn UTR act
Cc1ccccc1OCc1occc1C(=O)Nc1cccc(-n2cnnn2)c1	-91.5
Cc1csc(=O)n1CC(=O)OCc1cccc2ccccc12	-90.4
COc1ccc(-c2noc(CCC(=O)Nc3cc(Cl)c(OC)cc3OC)n2)cc1	-65
COC(=O)[C@H](Cc1ccccc1)NC(=O)c1cc(COc2c(F)cccc2F)on1	-85
O=C(Nc1ccccc1)Nc1cccc(C(F)(F)F)c1	-73
O=C(Nc1ccccn1)Nc1cccs1	-76.8
CCOC(=O)C(C)N1C(=O)S/C(=C/c2cc(C)n(-c3ccccn3)c2C)C1=O (stereo not drawn)	-143
O=C(Nc1ccc2ccccc2n1)c1ccccc1	-73.8
CCN(CC)CCn1c2ccccc2c2nc3ccccc3nc21	-213
Cc1nc2ccc(NC(=O)c3cccs3)cc2s1	-131.6
CS(=O)(=O)N1N=C(c2ccccc2)CC1c1ccc2nccnc2c1 (stereo not drawn)	-77
CCOc1ccc2nc(N3CCCC(C(=O)NCC4CCCO4)C3)sc2c1 (stereo not drawn)	-144.8
COc1ccc2nc(NC(=S)N(C)C)sc2c1	-81
COc1ccccc1NC(=O)/C=C/c1ccc2c(c1)OCO2	-166.6
O=C(NC(C(=O)c1ccccc1)N1CCOCC1)c1ccccc1 (stereo not drawn)	-67
Cn1c(/C=C/c2ccc(Br)cc2)nc2ccccc2c1=O	-171
COC(=O)Cc1ccc(NC(=O)c2ccc(C(C)(C)C)cc2)cc1	.
COc1ccccc1Nc1ncnc2c1c(C)c(C)n2CCO	-103.0
O=c1[nH]c(Nc2ccc(F)cc2)cc2ccccc12	-75
Nc1nc(COc2ccccc2C=O)nc(Nc2ccccc2)n1	-119
CCC(=O)Oc1oc(-c2ccccc2)nc1C=Nc1ccccc1OC	-63.5
O=[N+]([O-])c1ccccc1/C=C/c1ccc2ccccc2n1	-138
Cc1ccc(NC(=O)C(C)N=C2NS(=O)(=O)c3ccccc32)cc1F (stereo not drawn)	-96
O=C(c1ccco1)N1CCN(c2ncnc3c(-c4ccccc4)nsc23)CC1	-105.8
CCCc1ccc(OCc2ccc(C(=O)O)o2)c(OC)c1	-94
SMILES	aSyn UTR act
Cc1cccc(OCCN2C(=O)c3ccccc3C2=O)c1	-67
O=C(Nc1ccccc1)O/N=C/c1ccc(F)cc1	-189
COc1nn(-c2ccccc2)c(=O)c(Cl)c1Cl	-347
COc1cc(/C=N/O)ccc1OCc1ccc(Cl)cc1	-97
COc1cc(-c2noc(C)c2C#Cc2ccc(N)cc2)cc(OC)c1OC	.
CCCCCN=C(C)c1c(O)c2ccccc2oc1=O	-212
Fc1ccc(/C=N/Nc2nc3ccccc3[nH]2)cc1F	-159
CCn1cnc2sc(-c3ccccc3)cc2c1=O	-130
Cc1ccc(N=Cc2ccc(N(C)C)cc2)cc1C	-123
c1cc(-c2noc(CCC3CCCC3)n2)ccn1	-79.4
CCn1cc(Br)c(C(=O)Nc2cccc(Cl)c2)n1	-93.4
CN(C)CCn1cnc2c(c1=N)C(c1ccccc1)c1ccc3ccccc3c1O2 (stereo not drawn)	.
CCN(CC)c1ccc(NC(=O)c2cccnc2)cc1	-67
CCCC(=O)N1CCN(c2ccc(NC(=O)c3ccc([N+](=O)[O-])o3)cc2Cl)CC1	-118
COC(=O)c1cccc(NC(=O)c2cc3sccc3n2C)c1	-76.0
Cc1ccc(OC(=O)c2cccc([N+](=O)[O-])c2)c(-n2nc3ccccc3n2)c1	-278
CCn1nnc(NC(=O)c2ccc(-c3ccccc3[N+](=O)[O-])o2)n1	-89.5
CCc1nnc(NC(=O)c2ccc3ccccc3n2)s1	-196
CNC(C)C#Cc1ccc2c(=O)c3c(OC)cccc3oc2c1 (stereo not drawn)	-66
COC(=O)c1ccc(/C=C2\Oc3ccccc3NC2=O)cc1	-110
CC(=O)c1cccc(NC(=O)c2cnn3ccccc23)c1	-106
Cc1cc(C)n2nc(-c3ccccc3)cc2n1	-97
Cc1ccccc1CNC(=O)Cc1ccccc1[N+](=O)[O-]	-95.8
O=C(Nc1nccs1)c1ccc2ccccc2c1	-114.2
COC(=O)c1ccc(C)c(NS(=O)(=O)c2ccc3c(c2)OCCO3)c1	.
SMILES	aSyn UTR act
Cc1ccc(-c2nc3ccccc3o2)cc1NC(=O)c1ccc2c(c1)OCO2	-151
O=C(Oc1ccc(-c2ccccc2)cc1)N1CCOCC1	-103.8
CCCCSc1nnc(-c2ccc(OC)cc2)n1C	-132.6
COn1c(-c2ccc(Cl)cc2)nc2ncccc21	-107
O=C(Nc1ccc(/C=C/c2nc3ccccc3o2)cc1)c1c(F)cccc1F	-171
CCCc1cc(C(=O)NC2CCCCC2)no1	-146
O=C(Cn1cccc1C(=O)c1ccccc1)NCc1ccccc1Cl	-73.9
Cc1nn(Cc2cccc(F)c2)c(C)c1NC(=O)c1ccc(COc2ccccc2Cl)cc1	.
COc1ccc(Nc2nc(N)nc(CSc3nccn3C)n2)cc1	-87
COc1ccccc1C(=O)NNC(=O)c1ccc(Cl)cc1	-70
CCN(CC)C(=O)Oc1ccc2cc(Br)ccc2c1	-87
Cc1c(NC(=O)/C(C#N)=C/c2ccc(-c3ccccc3Cl)o2)c(=O)n(-c2ccccc2)n1C	.
Cc1cc2nn(-c3cccc4ccccc34)nc2cc1N	-179.9
CCN(CC)C(=O)Oc1ccc2c(=O)c(-c3ccc(OC)cc3)coc2c1	-125
